For 4 compounds, outcome and AC50 results are on record in PubChem BioAssay (EPA / NIEHS).

Where “and” joins values, the source holds several entries; their conditions need not be identical. Identical values can stand only once. Records with an inconclusive call do not appear. More than one record can exist for a structure, and the calls need not agree. Calls of active or inactive are those of the source. The calls were made as follows, unless noted: active = hit-call score of the fitted dose curve at least 0.9, where 1 is the maximum; inconclusive = response in the unintended direction; inactive = score below 0.9.

Assay [1] has as its target human Peroxisome Proliferator-activated Receptor alpha (PPARa), PPARA (gene 5465) (UniProt Q07869). As to the kind of experiment: ATG_PPARa_TRANS: Attagene TRANS-FACTORIAL HepG2 Assay for human Peroxisome Proliferator-activated Receptor alpha (PPARa) (AID 2283001).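 As to AC50: potency for gain of reporter signal over DMSO so agonist or activator.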 Put shortly: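 Transient HepG2 transfection, GAL4-UAS reporters, NR-Gal4 chimeras; 24 h compound exposure. Readout: reporter transcripts by RT-PCR, 6-FAM primer extension, HpaI digest, capillary electrophoresis. Positive direction vs DMSO baseline.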

Assay [2] deals with human Peroxisome Proliferator-activated Receptor delta (PPARd), PPARD (gene 5467) (UniProt Q03181). As to the kind of experiment: ATG_PPARd_TRANS: Attagene TRANS-FACTORIAL HepG2 Assay for human Peroxisome Proliferator-activated Receptor delta (PPARd) (AID 2283002). Put shortly: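 Fluorescence from capillary electrophoresis of labelled RT-PCR reporter fragments gives the signal; DMSO sets baseline. Cells: HepG2 transiently carrying GAL4-UAS reporter units plus chimeric nuclear receptor-Gal4 proteins, exposed to chemicals for 24 h.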
Sequence of human Peroxisome Proliferator-activated Receptor delta (PPARd), PPARD (gene 5467) (Q03181 whole entry, looked up, the tested form may be a part): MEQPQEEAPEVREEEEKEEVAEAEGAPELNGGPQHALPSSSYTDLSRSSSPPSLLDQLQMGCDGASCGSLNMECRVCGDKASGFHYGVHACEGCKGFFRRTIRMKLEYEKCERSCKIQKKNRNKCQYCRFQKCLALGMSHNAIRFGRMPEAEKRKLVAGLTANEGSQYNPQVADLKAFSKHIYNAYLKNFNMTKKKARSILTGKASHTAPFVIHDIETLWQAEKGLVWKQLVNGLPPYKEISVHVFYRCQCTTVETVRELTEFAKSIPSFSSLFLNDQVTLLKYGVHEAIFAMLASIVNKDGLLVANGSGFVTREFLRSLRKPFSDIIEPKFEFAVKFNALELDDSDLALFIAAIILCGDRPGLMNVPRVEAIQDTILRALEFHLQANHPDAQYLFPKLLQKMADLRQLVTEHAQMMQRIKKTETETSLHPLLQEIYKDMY

Read-out in assay [3]: Intercellular Adhesion Molecule 1 (ICAM1), ICAM1 (gene 3383)
As to the kind of experiment: BSK_3C_ICAM1: BioMAP Diversity Plus: 3C Assay for Intercellular Adhesion Molecule 1 (ICAM1) Biomarker Activity (AID 2283003; active = hit-call score of the fitted dose curve at least 0.9, where 1 is the maximum; inactive = score below 0.9). The following applies: primary human endothelial cells (HUVEC); actives raise or lower the signal. Put shortly: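 Using DMSO as baseline, bidirectional curve fitting was applied to ICAM-1 ELISA signals from HUVEC in the 3C system, measured 24 h after compound addition.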

Assay [4] addresses human Retinoic Acid Receptor beta (RARb), RARB (gene 5915) (UniProt P10826). Kind of assay: ATG_RARb_TRANS: Attagene TRANS-FACTORIAL HepG2 Assay for human Retinoic Acid Receptor beta (AID 2283004). Put shortly:
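Transient transfection of HepG2 with multiple reporter units → chemical dosing, 24 h → total RNA isolation → RT with oligo(dT) → reporter-specific PCR, 6-FAM primer extension, HpaI digest → capillary electrophoresis. Positive direction vs DMSO control.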

Assay [5] deals with Retinoic acid receptor alpha (Homo sapiens) (UniProt P10276). Kind of assay: ATG_RARa_TRANS: Attagene TRANS-FACTORIAL HepG2 Assay for human Retinoic Acid Receptor alpha (RARa) (AID 2283005). Put shortly:
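HepG2 transiently transfected with multiplex GAL4-UAS reporter units including a human RARa–GAL4 chimera; 24 h compound exposure. Reporter mRNA quantified by RT-PCR, 6-FAM labeling and capillary electrophoresis; gain of signal versus DMSO.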

Assay [6] is described as follows: BSK_3C_Proliferation: Cell Proliferation Assessment in the BioMAP Diversity Plus: 3C Assay (AID 2283006; active = hit-call score of the fitted dose curve at least 0.9, where 1 is the maximum; inactive = score below 0.9;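 as to AC50: potency may reflect either rise or fall in cell number versus DMSO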). The following applies: primary human endothelial cells (HUVEC). Put shortly:
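Measured here: sulforhodamine B (0.1%) staining of TCA-fixed sub-confluent umbilical vein endothelial cultures 48 h post-dosing, absorbance 560 nm. DMSO served as negative control and baseline; both signal gain and loss were modelled.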

The target of assay [7] is Peroxisome proliferator-activated receptor gamma (Homo sapiens) (UniProt P37231). As to the kind of experiment: ATG_PPARg_TRANS: Attagene TRANS-FACTORIAL HepG2 Assay for human Peroxisome Proliferator-activated Receptor-gamma (PPARg) (AID 2283007). Put shortly:
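After 24 h of chemical exposure, transfected HepG2 cells carrying PPARγ-Gal4 chimera reporter constructs are lysed for RNA. Reporter transcripts are measured by RT-PCR and capillary electrophoresis with fluorescent labelling, and gain of signal is fitted versus DMSO.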

The target of assay [8] is Nuclear receptor subfamily 1 group I member 2 (Homo sapiens) (UniProt O75469). As to the kind of experiment: ATG_PXR_TRANS: Attagene TRANS-FACTORIAL HepG2 Assay for human Pregnane X Receptor (PXR) (AID 2283008). Put shortly:
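Transactivation by exogenous PXR–GAL4 fusion measured as reporter transcript induction after 24 h compound treatment of transfected human HepG2 cells. Read-out via RT-PCR and capillary electrophoresis of labelled fragments, fitted upward relative to DMSO.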

In assay [9] the target is human RAR-related Orphan Receptor beta (RORb), RORB (gene 6096) (UniProt Q92753). As to the kind of experiment: ATG_RORb_TRANS: Attagene TRANS-FACTORIAL HepG2 Assay for human RAR-related Orphan Receptor beta (RORb) (AID 2283010). Put shortly: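 Multiplexed transcription-factor reporter assay: HepG2 cells transiently carrying NR-Gal4/GAL4-UAS constructs, 24 h treatment, mRNA quantified by RT-PCR plus capillary electrophoresis fluorescence; activity scored as induction over DMSO.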
Sequence of human RAR-related Orphan Receptor beta (RORb), RORB (gene 6096) (Q92753 whole entry, looked up, the tested form may be a part): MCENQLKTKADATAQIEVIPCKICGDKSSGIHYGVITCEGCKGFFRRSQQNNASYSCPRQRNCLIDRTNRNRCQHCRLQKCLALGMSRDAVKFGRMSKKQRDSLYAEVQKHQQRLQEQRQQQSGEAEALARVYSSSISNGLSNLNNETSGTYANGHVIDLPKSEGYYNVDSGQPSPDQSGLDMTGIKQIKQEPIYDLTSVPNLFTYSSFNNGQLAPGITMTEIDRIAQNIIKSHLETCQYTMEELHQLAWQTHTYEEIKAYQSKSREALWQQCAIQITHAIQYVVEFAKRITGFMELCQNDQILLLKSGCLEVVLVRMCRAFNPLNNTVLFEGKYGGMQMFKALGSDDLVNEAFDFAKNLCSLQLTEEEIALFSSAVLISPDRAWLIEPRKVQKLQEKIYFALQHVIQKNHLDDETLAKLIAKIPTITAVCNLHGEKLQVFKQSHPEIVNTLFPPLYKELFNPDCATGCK

Assay [10] concerns the target Retinoic acid receptor RXR-alpha (Homo sapiens) (UniProt P19793). Kind of assay: ATG_RXRa_TRANS: Attagene TRANS-FACTORIAL HepG2 Assay for human Retinoid X Receptor alpha (RXRa) (AID 2283012). Put shortly: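 Chimeric NR-GAL4 trans-activation in HepG2, 24 h treatment; reporter transcripts quantified by fluorescence on capillary electrophoresis, analysed for upward change from DMSO.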

The target in assay [11] is human Thyroid Receptor alpha (THRa1), THRA (gene 7067) (UniProt P10827). Kind of assay: ATG_THRa1_TRANS: Attagene TRANS-FACTORIAL HepG2 Assay for human Thyroid Receptor alpha (THRa1) (AID 2283014). Put shortly: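 Reporter transcript induction, read by capillary electrophoresis of 6-FAM-labelled RT-PCR products, reflects activity of a transfected THRa1-Gal4 fusion in HepG2 liver cells. Cells were dosed for 24 h; activity was fitted in the positive direction against DMSO.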
Sequence of human Thyroid Receptor alpha (THRa1), THRA (gene 7067) (P10827 whole entry, looked up, the tested form may be a part): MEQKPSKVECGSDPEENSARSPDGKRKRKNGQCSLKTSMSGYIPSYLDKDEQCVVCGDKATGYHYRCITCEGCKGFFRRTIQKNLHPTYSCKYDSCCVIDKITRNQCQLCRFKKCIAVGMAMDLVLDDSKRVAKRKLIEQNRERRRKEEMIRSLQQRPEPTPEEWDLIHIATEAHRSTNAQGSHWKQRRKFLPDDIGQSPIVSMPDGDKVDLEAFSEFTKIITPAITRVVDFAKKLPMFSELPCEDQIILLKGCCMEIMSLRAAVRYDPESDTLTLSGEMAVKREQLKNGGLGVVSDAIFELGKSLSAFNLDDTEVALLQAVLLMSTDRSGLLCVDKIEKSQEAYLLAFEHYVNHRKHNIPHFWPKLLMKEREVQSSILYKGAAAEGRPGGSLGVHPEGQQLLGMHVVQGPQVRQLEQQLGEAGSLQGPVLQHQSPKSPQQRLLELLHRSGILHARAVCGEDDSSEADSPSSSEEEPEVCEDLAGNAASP

Read-out in assay [12]: E-selectin (Homo sapiens) (UniProt P16581)
As to the kind of experiment: BSK_3C_Eselectin: BioMAP Diversity Plus: 3C Assay for Eselectin Biomarker Activity (AID 2283015; active = hit-call score of the fitted dose curve at least 0.9, where 1 is the maximum; inactive = score below 0.9;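 as to outcome: cell surface E-selectin protein quantified by ELISA 24 h after dosing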). Particulars: primary human endothelial cells (HUVEC); actives raise or lower the signal. Put shortly: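 ELISA read-out of E-selectin on endothelial monolayers after 24 h chemical treatment. Human umbilical vein primary cells served as the system, with DMSO defining baseline activity for bidirectional fitting.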

Read-out in assay [13]: Interleukin-1 alpha (IL1a), IL1A (gene 3552)
As to the kind of experiment: BSK_BE3C_IL1a: BioMAP Diversity Plus: BE3C Assay for Interleukin-1 alpha (IL1a) Biomarker Activity (AID 2283016; active = hit-call score of the fitted dose curve at least 0.9, where 1 is the maximum; inactive = score below 0.9). Particulars: primary human bronchial epithelial cells; actives raise or lower the signal. Put shortly:
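Measured in human lung primary bronchial epithelial cells: IL-1a by ELISA at 24 h after dosing, with bidirectional fitting against DMSO.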

Read-out in assay [14]: Monocyte Chemoattractant Protein-1 (MCP1), CCL2 (gene 6347)
As to the kind of experiment: BSK_3C_MCP1: BioMAP Diversity Plus: 3C Assay for Monocyte Chemoattractant Protein-1 (MCP1) Biomarker Activity (AID 2283017; active = hit-call score of the fitted dose curve at least 0.9, where 1 is the maximum; inactive = score below 0.9). Particulars: primary human endothelial cells (HUVEC); actives raise or lower the signal. Put shortly: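 ELISA read-out of MCP-1 from human umbilical vein endothelial cell cultures harvested 24 h post-dosing. Gain or loss of signal was fitted relative to DMSO.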

Read-out in assay [15]: Monocyte Chemoattractant Protein-1 (MCP1), CCL2 (gene 6347)
Kind of assay: BSK_4H_MCP1: BioMAP Diversity Plus: 4H Assay for Monocyte Chemoattractant Protein-1 (MCP1) Biomarker Activity (AID 2283018; active = hit-call score of the fitted dose curve at least 0.9, where 1 is the maximum; inactive = score below 0.9). Particulars: primary human endothelial cells (HUVEC); actives raise or lower the signal. Put shortly:
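Primary human umbilical vein endothelium is exposed to chemical for 24 h before MCP-1 is assayed by ELISA. Concentration-response fitted bidirectionally relative to DMSO.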

Read-out in assay [16]: Human Leukocyte Antigen - DR isotype (HLADR), HLA-DRA (gene 3122)
As to the kind of experiment: BSK_3C_HLADR: BioMAP Diversity Plus: 3C Assay for Human Leukocyte Antigen - DR isotype (HLADR) Biomarker Activity (AID 2283019; active = hit-call score of the fitted dose curve at least 0.9, where 1 is the maximum; inactive = score below 0.9;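 as to outcome: ELISA of cell-surface HLA-DR on HUVEC 24 h after dosing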). The following applies: primary human endothelial cells (HUVEC); actives raise or lower the signal. Put shortly:
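ELISA readout of surface HLA-DR on human umbilical vein endothelium, taken 24 h after chemical treatment. Gain- and loss-of-signal were both fitted relative to DMSO.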

Read-out in assay [17]: Interleukin-8 (IL8), CXCL8 (gene 3576)
Kind of assay: BSK_3C_IL8: BioMAP Diversity Plus: 3C Assay for Interleukin-8 (IL8) Biomarker Activity (AID 2283020; active = hit-call score of the fitted dose curve at least 0.9, where 1 is the maximum; inactive = score below 0.9). Particulars: primary human endothelial cells (HUVEC); actives raise or lower the signal. Put shortly: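 Using DMSO-treated wells as the baseline, bidirectional curve fitting was applied to ELISA-measured IL-8 from human umbilical vein endothelial cultures sampled 24 h after compound addition.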

Assay [18] concerns the target human Vitamin D Receptor (VDR), VDR (gene 7421) (UniProt P11473). As to the kind of experiment: ATG_VDR_TRANS: Attagene TRANS-FACTORIAL HepG2 Assay for human Vitamin D Receptor (VDR) (AID 2283022). Put shortly:
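Steps: transfect HepG2 with GAL4-UAS-driven reporter constructs; dose compounds 24 h; isolate RNA, reverse-transcribe, PCR-amplify with 6-FAM-labelled primer extension and HpaI digestion; quantify fragments by capillary electrophoresis relative to DMSO.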

For assay [19], the target named is human Retinoid X Receptor beta (RXRb), RXRB (gene 6257) (UniProt P28702). As to the kind of experiment: ATG_RXRb_TRANS: Attagene TRANS-FACTORIAL HepG2 Assay for human Retinoid X Receptor beta (RXRb) (AID 2283013). Put shortly:
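After a 24 h incubation with test chemical, transfected HepG2 cells carrying NR-Gal4 fusions and GAL4-UAS reporter transcription units yield RNA whose reporter cDNA is FAM-labelled, HpaI-cut and sized by capillary electrophoresis; increases over DMSO are scored.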

Read-out in assay [20]: Monokine induced gamma interferon (MIG), CXCL9 (gene 4283)
Kind of assay: BSK_3C_MIG: BioMAP Diversity Plus: 3C Assay for Monokine induced gamma interferon (MIG) Biomarker Activity (AID 2283021; active = hit-call score of the fitted dose curve at least 0.9, where 1 is the maximum; inactive = score below 0.9). Particulars: primary human endothelial cells (HUVEC); actives raise or lower the signal. Put shortly:
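ELISA-measured MIG in dosed HUVEC 3C cultures at 24 h, analysed by bidirectional fitting with DMSO defining baseline activity.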

Sequence of human Peroxisome Proliferator-activated Receptor alpha (PPARa), PPARA (gene 5465) (Q07869 whole entry, looked up, the tested form may be a part): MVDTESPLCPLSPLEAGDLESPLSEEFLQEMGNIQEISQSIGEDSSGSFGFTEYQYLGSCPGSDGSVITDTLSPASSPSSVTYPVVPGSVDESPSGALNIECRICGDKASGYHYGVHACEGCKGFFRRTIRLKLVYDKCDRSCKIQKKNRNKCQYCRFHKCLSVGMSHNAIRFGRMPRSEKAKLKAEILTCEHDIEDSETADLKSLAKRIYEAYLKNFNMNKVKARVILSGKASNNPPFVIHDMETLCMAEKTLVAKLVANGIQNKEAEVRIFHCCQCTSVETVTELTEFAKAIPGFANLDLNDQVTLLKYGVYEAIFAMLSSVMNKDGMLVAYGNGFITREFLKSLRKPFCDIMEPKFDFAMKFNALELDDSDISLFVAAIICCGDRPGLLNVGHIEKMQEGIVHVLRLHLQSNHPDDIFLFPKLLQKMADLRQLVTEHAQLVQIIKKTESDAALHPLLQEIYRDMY
Sequence of Peroxisome proliferator-activated receptor gamma (Homo sapiens) (P37231 whole entry, looked up, the tested form may be a part): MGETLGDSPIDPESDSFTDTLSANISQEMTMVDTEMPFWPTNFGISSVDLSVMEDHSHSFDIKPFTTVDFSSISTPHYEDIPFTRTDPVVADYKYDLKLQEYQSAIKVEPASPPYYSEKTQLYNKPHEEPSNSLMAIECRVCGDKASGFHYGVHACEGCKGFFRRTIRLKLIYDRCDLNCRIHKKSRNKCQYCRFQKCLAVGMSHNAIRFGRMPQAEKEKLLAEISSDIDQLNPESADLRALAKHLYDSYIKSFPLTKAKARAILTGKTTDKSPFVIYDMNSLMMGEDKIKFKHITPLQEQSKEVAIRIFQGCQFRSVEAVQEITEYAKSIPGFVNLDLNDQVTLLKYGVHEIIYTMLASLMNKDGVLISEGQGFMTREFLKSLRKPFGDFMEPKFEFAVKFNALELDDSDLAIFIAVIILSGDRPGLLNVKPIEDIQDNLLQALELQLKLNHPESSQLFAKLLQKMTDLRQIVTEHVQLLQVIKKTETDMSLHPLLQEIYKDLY
Sequence of human Retinoid X Receptor beta (RXRb), RXRB (gene 6257) (P28702 whole entry, looked up, the tested form may be a part): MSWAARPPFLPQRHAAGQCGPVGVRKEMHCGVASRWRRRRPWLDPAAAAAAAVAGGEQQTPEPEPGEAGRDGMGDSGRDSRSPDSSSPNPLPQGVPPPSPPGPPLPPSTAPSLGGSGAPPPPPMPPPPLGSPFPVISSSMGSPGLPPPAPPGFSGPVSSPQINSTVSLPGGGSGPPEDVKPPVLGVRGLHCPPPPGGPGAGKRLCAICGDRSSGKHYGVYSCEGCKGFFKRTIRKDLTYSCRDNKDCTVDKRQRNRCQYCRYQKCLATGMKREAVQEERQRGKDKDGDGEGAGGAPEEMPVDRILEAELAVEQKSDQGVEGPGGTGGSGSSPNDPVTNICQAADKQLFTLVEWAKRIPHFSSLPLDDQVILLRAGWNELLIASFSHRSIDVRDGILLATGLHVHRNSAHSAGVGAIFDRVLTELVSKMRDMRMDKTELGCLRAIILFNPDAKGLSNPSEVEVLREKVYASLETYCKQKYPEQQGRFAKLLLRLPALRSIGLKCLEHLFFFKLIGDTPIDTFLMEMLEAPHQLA
Sequence of Nuclear receptor subfamily 1 group I member 2 (Homo sapiens) (O75469 whole entry, looked up, the tested form may be a part): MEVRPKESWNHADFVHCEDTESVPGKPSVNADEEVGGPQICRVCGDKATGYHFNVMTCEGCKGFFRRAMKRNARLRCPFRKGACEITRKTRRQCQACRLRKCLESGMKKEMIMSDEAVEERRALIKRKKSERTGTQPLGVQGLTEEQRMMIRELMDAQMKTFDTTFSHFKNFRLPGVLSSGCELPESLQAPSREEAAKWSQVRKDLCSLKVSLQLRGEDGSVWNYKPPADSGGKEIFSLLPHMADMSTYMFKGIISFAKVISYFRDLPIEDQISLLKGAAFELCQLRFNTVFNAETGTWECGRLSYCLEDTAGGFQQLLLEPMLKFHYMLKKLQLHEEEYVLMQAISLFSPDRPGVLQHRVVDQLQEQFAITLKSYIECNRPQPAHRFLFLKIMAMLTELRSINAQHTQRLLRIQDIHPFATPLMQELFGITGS
Sequence of human Vitamin D Receptor (VDR), VDR (gene 7421) (P11473 whole entry, looked up, the tested form may be a part): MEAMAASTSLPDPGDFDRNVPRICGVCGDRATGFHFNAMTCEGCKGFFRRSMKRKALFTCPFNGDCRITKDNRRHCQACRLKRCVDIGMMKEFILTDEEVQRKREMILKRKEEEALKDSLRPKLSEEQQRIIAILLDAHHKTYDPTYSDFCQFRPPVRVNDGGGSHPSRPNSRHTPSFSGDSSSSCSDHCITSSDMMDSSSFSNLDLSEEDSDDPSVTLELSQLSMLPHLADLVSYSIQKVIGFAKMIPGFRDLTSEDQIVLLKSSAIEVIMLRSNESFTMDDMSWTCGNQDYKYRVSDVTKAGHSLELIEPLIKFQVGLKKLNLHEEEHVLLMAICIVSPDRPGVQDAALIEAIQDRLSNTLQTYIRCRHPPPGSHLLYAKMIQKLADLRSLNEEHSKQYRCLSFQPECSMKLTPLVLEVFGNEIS
Sequence of E-selectin (Homo sapiens) (P16581 whole entry, looked up): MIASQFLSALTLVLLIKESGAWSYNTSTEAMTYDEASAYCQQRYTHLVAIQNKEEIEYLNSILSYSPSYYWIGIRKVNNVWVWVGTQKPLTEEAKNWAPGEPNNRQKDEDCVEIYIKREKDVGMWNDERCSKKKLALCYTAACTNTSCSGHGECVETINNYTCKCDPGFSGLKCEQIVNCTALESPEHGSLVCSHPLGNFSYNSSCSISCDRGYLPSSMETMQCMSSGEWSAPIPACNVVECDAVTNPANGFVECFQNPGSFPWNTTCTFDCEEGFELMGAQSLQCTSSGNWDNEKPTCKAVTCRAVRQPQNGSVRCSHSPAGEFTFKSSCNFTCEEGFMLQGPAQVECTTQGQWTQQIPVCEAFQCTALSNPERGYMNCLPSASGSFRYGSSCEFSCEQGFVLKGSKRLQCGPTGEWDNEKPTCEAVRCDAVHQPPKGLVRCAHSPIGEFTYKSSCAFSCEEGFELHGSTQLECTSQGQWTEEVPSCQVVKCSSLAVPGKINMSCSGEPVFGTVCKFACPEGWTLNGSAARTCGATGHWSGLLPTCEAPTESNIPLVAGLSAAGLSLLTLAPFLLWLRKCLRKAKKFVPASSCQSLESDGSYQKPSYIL
Sequence of Retinoic acid receptor RXR-alpha (Homo sapiens) (P19793 whole entry, looked up, the tested form may be a part): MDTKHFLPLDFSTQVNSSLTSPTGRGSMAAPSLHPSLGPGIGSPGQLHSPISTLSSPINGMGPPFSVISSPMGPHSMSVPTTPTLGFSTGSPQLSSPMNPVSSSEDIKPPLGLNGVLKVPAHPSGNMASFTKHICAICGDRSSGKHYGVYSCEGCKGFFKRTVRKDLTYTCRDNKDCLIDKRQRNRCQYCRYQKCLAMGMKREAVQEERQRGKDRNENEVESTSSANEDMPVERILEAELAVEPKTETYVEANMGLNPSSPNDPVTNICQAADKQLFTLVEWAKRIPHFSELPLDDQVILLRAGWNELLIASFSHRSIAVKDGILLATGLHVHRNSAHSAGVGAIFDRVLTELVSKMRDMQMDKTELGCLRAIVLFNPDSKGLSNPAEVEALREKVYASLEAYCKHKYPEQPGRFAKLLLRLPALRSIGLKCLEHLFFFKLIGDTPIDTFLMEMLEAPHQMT

Consider `CCCCCCCCOc1ccc(C(=O)c2ccccc2)c(O)c1`, for which the outcome in assay [1], in assay [2], in assay [3], in assay [4], in assay [5] and in assay [7] was inactive. Moreover, the compound was called inactive in assay [8], in assay [9], in [10], in assay [11], in [12] and in [13]. Besides, the result in assay [14], in [15], in assay [17] and in [18] was inactive. Also, the AC50 – broadly, the midpoint of the concentration-response curve, whichever way the signal moves – in assay [6] is 30.1 µM (active); in assay [16], 24.7 µM (active).

In the case of `CN1C(=O)CC[C@H]1c1cccnc1`, the compound was called inactive in [1], in assay [3], in [6], in assay [7], in [8] and in [19]. Moreover, the result in [12], in [13], in assay [14], in assay [15], in [16] and in [17] was inactive. Further, in assay [20], the outcome was inactive.

As for `NCc1cccc(C2CCN(C(=O)c3ccc(C#Cc4ccccc4F)o3)CC2)c1`, the AC50 in assay [1] is 0.909 µM (active); in [3] it was 30.1 µM (active); in assay [6] it was 8.67 µM (active); in assay [7], 1.33 µM (active); in [8], 8.45 µM (active); in assay [12], 35.6 µM (active). Moreover, the AC50 in [13] was 15 µM (active); in assay [14] it was 20.8 µM (active); in assay [15], 20 µM (active); in assay [16], 11.3 µM (active); in assay [17] it was 23.1 µM (active). Further, the compound was called inactive in [10], in assay [19], in assay [11] and in assay [18].

On to `CCCCOC(=O)CC(CC(=O)OCCCC)(OC(C)=O)C(=O)OCCCC`, for which the outcome in assay [1], in assay [2], in assay [3], in assay [8], in assay [10] and in assay [11] was inactive. Moreover, the outcome in assay [12], in assay [13], in [14], in [15], in assay [16] and in assay [17] was inactive. Besides, the call in [18] was inactive. The AC50 in assay [6] is 31.5 µM (active); in [7], 16.2 µM (active) and 8.69 µM (active); in [8] it was 3.1 µM (active).
